The values that follow come from PubChem BioAssay (Tox21).

Inconclusive results are not listed. A call without a number means that no potency is given here. Active and inactive are the calls of the source. Calls come from the whole dose curve; as a rule, active = well fitted cell-killing curve with a large enough effect in the repeat runs; inconclusive = weak or mixed curves, or effect the other way; inactive = flat fitted curve, though single readings scatter.
Potency is the fitted concentration of half-maximal effect.

The nature of the assay: Human pregnane X receptor (PXR) small molecule agonists, qHTS cell viability counter screen (AID 1346977). Note: nearly all actives have a fitted effect of over 50% in size. As to conditions: PXR-Luc HepG2 viability, CellTiter-Fluor, 24 h; series mostly up to 92.4 µM. The essentials:
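After a 5hr pre-incubation, PXR-Luc HepG2 cells received compounds plus positive control in DMSO and were kept 24hr at 37C. Cell viability was quantified by fluorescence from CellTiter-Fluor added for the final hour.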
Take `CCC[CH2][Sn]([CH2]CCC)([CH2]CCC)[CH2]CCC`: the Potency is 15.4 µM (active). Regarding `CCCCC(CC)COC(=O)c1ccccc1C(=O)OCC(CC)CCCC` (stereo unspecified), the Potency entry was “inactive”. With `N#Cc1ccc(N(CC(N)=O)CC(F)(F)F)cc1C(F)(F)F` the entry was “inactive”. The result for `CC(C)c1c(CN(C)C(C)Cc2ccccc2)n(C)n(-c2ccccc2)c1=O` (stereo unspecified) reads “inactive”; that for `N#CCCl`, “inactive”. `BrCC(Br)(Br)Br`: the Potency entry was “inactive”. Regarding `COP(=S)(OC)Oc1ccc([N+](=O)[O-])c(C)c1`, the Potency result is “inactive”. The result for `CSSC` reads “inactive”; that for `O=C(NC(=O)c1ccccc1Cl)Nc1ccc(OC(F)(F)F)cc1`, “inactive”; that for `[Cl-].[Cl-].[Cl-].[Yb+3]`, “inactive”.

Take `CC1(C)[C@H](/C=C2\CCSC2=O)[C@@H]1C(=O)OCc1coc(Cc2ccccc2)c1`: the Potency result was “inactive”.
